In the supplement of paper PMC3545927:
The other results are listed elsewhere or left out. The hit rate among all sequences tested is not known here.

Molecular target: furin, P09958
Assay: furin cleavage Z-score vs untreated control; higher = more cleavage, active = 3.5 or more, inactive = 1 or less, 8 variable residues between constant flanks
Outline: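 Sequencing of released DNA, tagged with adapters by PCR, gave read counts used as abundance. That DNA was freed when purified furin cut N-terminally bead-bound 8-mer peptides fused to a cDNA oligonucleotide, in 0.01 ml reactions at 1:10 enzyme:substrate in 50 mM HEPES pH 7.5 with CaCl2 and NaCl, lasting 7.5, 15 or 30 min. The cleavage Z-score was the lowess-adjusted log count versus furin-free reactions, scaled by median absolute deviation.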

furin, P09958, sequence (P09958 whole entry): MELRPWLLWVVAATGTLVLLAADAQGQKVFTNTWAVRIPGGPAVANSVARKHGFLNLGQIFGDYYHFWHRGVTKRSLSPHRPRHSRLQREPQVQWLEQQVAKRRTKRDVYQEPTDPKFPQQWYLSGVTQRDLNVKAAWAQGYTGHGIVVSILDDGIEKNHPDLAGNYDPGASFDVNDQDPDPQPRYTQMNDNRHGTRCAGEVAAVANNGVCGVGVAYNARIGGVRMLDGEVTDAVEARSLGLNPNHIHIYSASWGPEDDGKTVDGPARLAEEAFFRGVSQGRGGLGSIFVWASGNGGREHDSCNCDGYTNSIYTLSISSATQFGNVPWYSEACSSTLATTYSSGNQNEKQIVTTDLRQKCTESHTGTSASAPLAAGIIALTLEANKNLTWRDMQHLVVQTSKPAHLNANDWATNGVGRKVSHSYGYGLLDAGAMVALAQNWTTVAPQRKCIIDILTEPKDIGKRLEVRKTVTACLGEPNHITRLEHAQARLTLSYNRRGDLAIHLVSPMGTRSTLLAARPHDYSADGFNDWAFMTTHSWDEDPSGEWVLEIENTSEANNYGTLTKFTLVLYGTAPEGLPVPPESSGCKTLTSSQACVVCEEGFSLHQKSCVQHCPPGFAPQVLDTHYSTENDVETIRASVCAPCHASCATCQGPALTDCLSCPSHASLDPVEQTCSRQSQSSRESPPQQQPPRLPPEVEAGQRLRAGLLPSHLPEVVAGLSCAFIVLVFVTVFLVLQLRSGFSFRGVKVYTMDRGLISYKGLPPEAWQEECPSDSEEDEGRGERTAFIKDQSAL

CAEWPCHRPSAGNASASA [HC2328] was tested. Which “furin cleavage Z-score” value (7.5 min) did it give?
Its value is 2.33.

And the “furin cleavage Z-score” value (15 min)?
Its value is 0.752 (inactive).

And the “furin cleavage Z-score” value (30 min)?
The value was 0.743 (inactive).

CALRDIWDWIAGNASASA [HC1149] was tested. Which “furin cleavage Z-score” value (7.5 min) did it give?
The value was -0.31 (inactive).

And the “furin cleavage Z-score” value (15 min)?
Its value is 1.9.

What about the “furin cleavage Z-score” value (30 min) of the same sequence?
The value was 1.08.

With CAMMNWSPTTAGNASASA [HC322] as the sequence, how does the “furin cleavage Z-score” value (7.5 min) read?
The value was -3.83 (inactive).

And the “furin cleavage Z-score” value (15 min)?
Its value is 0.346 (inactive).

And the “furin cleavage Z-score” value (30 min)?
The value was -1.29 (inactive).

What does the source list for CALDLSGWFTAGNASASA [HC1643]?
furin cleavage Z-score (7.5 min): 1.07; furin cleavage Z-score (15 min): 0.845 (inactive); furin cleavage Z-score (30 min): -0.793 (inactive)

With CAQALDCEIYAGNASASA [HC1591] as the sequence, how does the “furin cleavage Z-score” value (7.5 min) read?
The value was -1.45 (inactive).

What about the “furin cleavage Z-score” value (15 min) of the same sequence?
The value was 0.168 (inactive).

And the “furin cleavage Z-score” value (30 min)?
The value was -0.351 (inactive).

With CATKDNFKRSAGNASASA [FS-727] as the sequence, how does the “furin cleavage Z-score” value (7.5 min) read?
Its value is 2.99.

What about the “furin cleavage Z-score” value (15 min) of the same sequence?
The value was 1.62.

And the “furin cleavage Z-score” value (30 min)?
The value was 3.93 (active).

Which results are given for CATKDRKRRSAGNASASA [FS-880]?
furin cleavage Z-score (7.5 min): 13.4 (active); furin cleavage Z-score (15 min): 13.2 (active); furin cleavage Z-score (30 min): 8.6 (active)

Which “furin cleavage Z-score” value (7.5 min) does the source give for CAKRGRKRRSAGNASASA [FS-1021] here?
Its value is 13.5 (active).

And the “furin cleavage Z-score” value (15 min)?
Its value is 12.1 (active).

And the “furin cleavage Z-score” value (30 min)?
The value was 11.2 (active).

CATKADKRRSAGNASASA [FS-1093] was tested. Which “furin cleavage Z-score” value (7.5 min) did it give?
Its value is 1.16.

And the “furin cleavage Z-score” value (15 min)?
The value was -0.227 (inactive).

And the “furin cleavage Z-score” value (30 min)?
Its value is 0.33 (inactive).

With CATDDDFERSAGNASASA [FS-629] as the sequence, how does the “furin cleavage Z-score” value (7.5 min) read?
The value was -0.626 (inactive).

What about the “furin cleavage Z-score” value (15 min) of the same sequence?
The value was -1.72 (inactive).

And the “furin cleavage Z-score” value (30 min)?
The value was 0.0381 (inactive).

How did the “furin cleavage Z-score” value (7.5 min) turn out when CAKRGREFRIAGNASASA [FS-909] was run?
The value was 0.58 (inactive).

And the “furin cleavage Z-score” value (15 min)?
The value was -0.852 (inactive).

And the “furin cleavage Z-score” value (30 min)?
The value was -0.651 (inactive).

What does the source list for CARVTRYSNIAGNASASA [FS-2198]?
furin cleavage Z-score (7.5 min): -0.808 (inactive); furin cleavage Z-score (15 min): -0.0709 (inactive); furin cleavage Z-score (30 min): 0.615 (inactive)

Which “furin cleavage Z-score” value (7.5 min) does the source give for CAEMVVCCSMAGNASASA [HC2126] here?
Its value is -1.21 (inactive).

And the “furin cleavage Z-score” value (15 min)?
Its value is -1.21 (inactive).

What about the “furin cleavage Z-score” value (30 min) of the same sequence?
The value was 0.778 (inactive).

Which “furin cleavage Z-score” value (7.5 min) does the source give for CATTPGSGSWAGNASASA [HC42] here?
Its value is -0.496 (inactive).

And the “furin cleavage Z-score” value (15 min)?
Its value is -0.533 (inactive).

What about the “furin cleavage Z-score” value (30 min) of the same sequence?
The value was -0.629 (inactive).

Which results are given for CADDVVCCSMAGNASASA [HC2111]?
furin cleavage Z-score (7.5 min): -0.752 (inactive); furin cleavage Z-score (15 min): 0.00684 (inactive); furin cleavage Z-score (30 min): -0.0395 (inactive)

How did the “furin cleavage Z-score” value (7.5 min) turn out when CARHRRHHHQAGNASASA [FS-2337] was run?
The value was 2.13.

What about the “furin cleavage Z-score” value (15 min) of the same sequence?
The value was 3.45.

What about the “furin cleavage Z-score” value (30 min) of the same sequence?
Its value is 4 (active).

Which “furin cleavage Z-score” value (7.5 min) does the source give for CARMRRHHHHAGNASASA [FS-2158] here?
The value was 2.42.

And the “furin cleavage Z-score” value (15 min)?
Its value is 4.46 (active).

What about the “furin cleavage Z-score” value (30 min) of the same sequence?
The value was 5.23 (active).

With CARHRKHSPQAGNASASA [FS-2680] as the sequence, how does the “furin cleavage Z-score” value (7.5 min) read?
The value was 0.00638 (inactive).

What about the “furin cleavage Z-score” value (15 min) of the same sequence?
The value was 0.0202 (inactive).

And the “furin cleavage Z-score” value (30 min)?
The value was -0.323 (inactive).

CAMEECSQHHAGNASASA [HC1775] was tested. Which “furin cleavage Z-score” value (7.5 min) did it give?
The value was 1.05.

What about the “furin cleavage Z-score” value (15 min) of the same sequence?
Its value is -0.421 (inactive).

What about the “furin cleavage Z-score” value (30 min) of the same sequence?
The value was 0.321 (inactive).

For CAQAGRSRKEAGNASASA [FS-950], which “furin cleavage Z-score” value (7.5 min) is on record?
The value was 0.322 (inactive).

What about the “furin cleavage Z-score” value (15 min) of the same sequence?
Its value is -1.35 (inactive).

And the “furin cleavage Z-score” value (30 min)?
The value was 0.565 (inactive).

How did the “furin cleavage Z-score” value (7.5 min) turn out when CAHPHRQRKEAGNASASA [FS-1009] was run?
Its value is 2.12.

And the “furin cleavage Z-score” value (15 min)?
Its value is 4.93 (active).

What about the “furin cleavage Z-score” value (30 min) of the same sequence?
The value was 2.5.

How did the “furin cleavage Z-score” value (7.5 min) turn out when CAHPHRTKREAGNASASA [FS-795] was run?
The value was 11.5 (active).

And the “furin cleavage Z-score” value (15 min)?
The value was 12 (active).

And the “furin cleavage Z-score” value (30 min)?
Its value is 10.4 (active).

What does the source list for CAREKKAALEAGNASASA [FS-2656]?
furin cleavage Z-score (7.5 min): -1.1 (inactive); furin cleavage Z-score (15 min): 1.19; furin cleavage Z-score (30 min): 0.78 (inactive)

What does the source list for CALTERTKREAGNASASA [FS-1138]?
furin cleavage Z-score (7.5 min): 12.3 (active); furin cleavage Z-score (15 min): 13 (active); furin cleavage Z-score (30 min): 9.22 (active)

CALTESTLSTAGNASASA [HC1328] was tested. Which “furin cleavage Z-score” value (7.5 min) did it give?
Its value is -0.00854 (inactive).

And the “furin cleavage Z-score” value (15 min)?
The value was 0.199 (inactive).

And the “furin cleavage Z-score” value (30 min)?
The value was 1.01.

What does the source list for CAHPKQEKRSAGNASASA [FS-1209]?
furin cleavage Z-score (7.5 min): -0.192 (inactive); furin cleavage Z-score (15 min): 1 (inactive); furin cleavage Z-score (30 min): 1.55

With CAHRSRKAKEAGNASASA [FS-1010] as the sequence, how does the “furin cleavage Z-score” value (7.5 min) read?
Its value is 1.54.

And the “furin cleavage Z-score” value (15 min)?
Its value is 0.417 (inactive).

And the “furin cleavage Z-score” value (30 min)?
Its value is 1.2.

For CAVPHPNIEEAGNASASA [HC839], which “furin cleavage Z-score” value (7.5 min) is on record?
Its value is 0.645 (inactive).

What about the “furin cleavage Z-score” value (15 min) of the same sequence?
Its value is -1.08 (inactive).

What about the “furin cleavage Z-score” value (30 min) of the same sequence?
The value was 0.089 (inactive).

Which results are given for CAHPKRAVREAGNASASA [FS-2864]?
furin cleavage Z-score (7.5 min): 8.59 (active); furin cleavage Z-score (15 min): 8.52 (active); furin cleavage Z-score (30 min): 7.41 (active)

Which results are given for CAVIAPAVQTAGNASASA [HC1033]?
furin cleavage Z-score (7.5 min): 0.392 (inactive); furin cleavage Z-score (15 min): 0.329 (inactive); furin cleavage Z-score (30 min): 0.692 (inactive)

With CAFFTELDGVAGNASASA [HC1221] as the sequence, how does the “furin cleavage Z-score” value (7.5 min) read?
The value was -0.975 (inactive).

What about the “furin cleavage Z-score” value (15 min) of the same sequence?
The value was -0.00103 (inactive).

And the “furin cleavage Z-score” value (30 min)?
The value was -0.854 (inactive).

For CAEVPCHRPFAGNASASA [HC2407], which “furin cleavage Z-score” value (7.5 min) is on record?
Its value is -0.191 (inactive).

And the “furin cleavage Z-score” value (15 min)?
The value was 0.106 (inactive).

What about the “furin cleavage Z-score” value (30 min) of the same sequence?
The value was 0.623 (inactive).

Which results are given for CAECVVCCSMAGNASASA [HC2140]?
furin cleavage Z-score (7.5 min): 0.85 (inactive); furin cleavage Z-score (15 min): 1.09; furin cleavage Z-score (30 min): -0.883 (inactive)

CAEVPCHRPYAGNASASA [HC2409] was tested. Which “furin cleavage Z-score” value (7.5 min) did it give?
Its value is 0.869 (inactive).

What about the “furin cleavage Z-score” value (15 min) of the same sequence?
The value was -0.249 (inactive).

What about the “furin cleavage Z-score” value (30 min) of the same sequence?
The value was 1.01.

For CAEVVTSCWVAGNASASA [HC2220], which “furin cleavage Z-score” value (7.5 min) is on record?
Its value is -1.37 (inactive).

And the “furin cleavage Z-score” value (15 min)?
The value was 0.202 (inactive).

And the “furin cleavage Z-score” value (30 min)?
Its value is -0.78 (inactive).

How did the “furin cleavage Z-score” value (7.5 min) turn out when CAVVCCSRSYAGNASASA [HC2053] was run?
Its value is -1.24 (inactive).

And the “furin cleavage Z-score” value (15 min)?
The value was -0.358 (inactive).

And the “furin cleavage Z-score” value (30 min)?
Its value is 0.798 (inactive).

What does the source list for CACVCCSMSYAGNASASA [HC2000]?
furin cleavage Z-score (7.5 min): -0.467 (inactive); furin cleavage Z-score (15 min): -0.374 (inactive); furin cleavage Z-score (30 min): 0.0175 (inactive)

With CAGKKRTVEMAGNASASA [FS-2861] as the sequence, how does the “furin cleavage Z-score” value (7.5 min) read?
The value was -0.948 (inactive).

What about the “furin cleavage Z-score” value (15 min) of the same sequence?
The value was 0.0508 (inactive).

What about the “furin cleavage Z-score” value (30 min) of the same sequence?
Its value is -1.47 (inactive).

Which results are given for CASPSRTKRLAGNASASA [FS-870]?
furin cleavage Z-score (7.5 min): 7.89 (active); furin cleavage Z-score (15 min): 8.76 (active); furin cleavage Z-score (30 min): 6.67 (active)

CAMKKRTKRLAGNASASA [FS-365] was tested. Which “furin cleavage Z-score” value (7.5 min) did it give?
Its value is 9.31 (active).

And the “furin cleavage Z-score” value (15 min)?
The value was 8.89 (active).

And the “furin cleavage Z-score” value (30 min)?
Its value is 7.26 (active).

What does the source list for CASNQRPKRLAGNASASA [FS-298]?
furin cleavage Z-score (7.5 min): 5.25 (active); furin cleavage Z-score (15 min): 8.19 (active); furin cleavage Z-score (30 min): 7.26 (active)

How did the “furin cleavage Z-score” value (7.5 min) turn out when CAMWKCLIRLAGNASASA [HC964] was run?
The value was 0.587 (inactive).

What about the “furin cleavage Z-score” value (15 min) of the same sequence?
Its value is 2.14.

And the “furin cleavage Z-score” value (30 min)?
The value was 2.

What does the source list for CAANRRDVRLAGNASASA [FS-322]?
furin cleavage Z-score (7.5 min): 0.0384 (inactive); furin cleavage Z-score (15 min): -1.82 (inactive); furin cleavage Z-score (30 min): 1.41
